Reference: PubChem BioAssay (NCI)
The panel holds about 83,000 compounds, 20% with a hit somewhere; the sample as a whole holds those more often.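 Method: cells in 96-well plates; compound added at one concentration; 48 h incubation; percent growth measured; values under 10 scored active.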 Calls of active or inactive are those of the source.

Columns and labels:
Assay in all cases: NCI-60 one-dose screen, 48 h (100 = growth as untreated, 0 = no growth, -100 = all killed)
Conditions in all cases: 10 µM unless noted
T-47D breast = system: T-47D breast
BT-549 breast = system: BT-549 breast
MDA-MB-435 melanoma = system: MDA-MB-435 melanoma
SW-620 colon = system: SW-620 colon
HCT-116 colon = system: HCT-116 colon
HCC-2998 colon = system: HCC-2998 colon
KM12 colon = system: KM12 colon
MDA-MB-468 breast = system: MDA-MB-468 breast
MCF7 breast = system: MCF7 breast

Measured: growth

Cn1cc(-c2cc(N)n3nc(-c4c[nH]c5ccccc45)cc3n2)c2cccnc21
inactive: T-47D breast 22.2% | BT-549 breast 71.8%
active: MDA-MB-435 melanoma 5.57% | SW-620 colon -53.7% | HCT-116 colon -77.1% | HCC-2998 colon -31.6% | KM12 colon 1.87% | MDA-MB-468 breast -54.3%

O=C(c1ccc(Cl)cc1)c1ccc(OCCCN2CCN(c3ccncc3)CC2)cc1
active: MDA-MB-468 breast -16.8%
inactive: T-47D breast 29% | BT-549 breast 26.9% | MDA-MB-435 melanoma 41.4% | MCF7 breast 13.6% | HCT-116 colon 17.4% | HCC-2998 colon 64.9% | KM12 colon 57.9%

CC12CC[C@@H]3[C@]4(C)COC(c5cn[nH]c5-c5ccc(Cl)cc5)O[C@@H]4CC[C@@]3(C)[C@@H]1CC(C1=CCOC1=O)O2 (stereo not given in full)
active: T-47D breast 6.42% | BT-549 breast 5.38% | MDA-MB-468 breast 0.753%
inactive: MDA-MB-435 melanoma 47.7% | SW-620 colon 49.4% | HCT-116 colon 25.1% | HCC-2998 colon 58% | KM12 colon 31.9%

CSc1ccc(C(=O)Nc2ccc3nn(/C(C#N)=C/c4ccccn4)nc3c2)cc1
active: T-47D breast -26% | BT-549 breast -90.1% | MDA-MB-435 melanoma -44.9% | MCF7 breast -78.6% | HCT-116 colon -93.8% | HCC-2998 colon -99.8% | KM12 colon -43.6% | MDA-MB-468 breast -90.7%

CC(C)c1ccc2c(N)c(C(=O)Nc3ccc(C(F)(F)F)cn3)sc2n1
inactive: T-47D breast 23.2% | BT-549 breast 42.1% | MDA-MB-435 melanoma 54.8% | MCF7 breast 36.9% | HCT-116 colon 47.3% | HCC-2998 colon 96.1% | KM12 colon 57% | MDA-MB-468 breast 14.8%

CC1CCCCN1CCCNC(=O)N/C(N)=N/c1nc2ccccc2s1 (stereo not given)
active: MDA-MB-435 melanoma -35.2% | MCF7 breast -9.89%
inactive: T-47D breast 57.2% | BT-549 breast 55.6% | HCT-116 colon 16.8% | HCC-2998 colon 47.1% | KM12 colon 48.2% | MDA-MB-468 breast 11.2%

CCCSc1nc(NCCc2c[nH]c3ccccc23)c(C#N)c(-c2ccc(F)cc2)n1
inactive: T-47D breast 26.4% | BT-549 breast 64.5% | MDA-MB-435 melanoma 72.9% | MCF7 breast 35.3% | HCT-116 colon 22.6% | HCC-2998 colon 44.4% | KM12 colon 31.3%

Cc1cccc(-c2nc(Nc3cccc(S(N)(=O)=O)c3)c3ccccc3n2)c1
active: HCT-116 colon -5.73% | HCC-2998 colon -1.53%
inactive: T-47D breast 36.4% | BT-549 breast 88.6% | MDA-MB-435 melanoma 46.4% | MCF7 breast 33.3% | KM12 colon 11.6% | MDA-MB-468 breast 38.6%

Cc1cc2nc3c([nH]c2cc1C)c1ccc(=O)cc1n3CCN(C)C
inactive: T-47D breast 60% | BT-549 breast 65.5% | MDA-MB-435 melanoma 45% | MCF7 breast 12% | HCT-116 colon 14.4% | HCC-2998 colon 26.8% | KM12 colon 43.4% | MDA-MB-468 breast 43%

CC1=C(C(=O)c2ccccc2)C(c2ccc(-n3cncn3)cc2)n2c(nc3ccccc32)N1 (stereo not given)
inactive: T-47D breast 83.6% | BT-549 breast 67.4% | MDA-MB-435 melanoma 94% | MCF7 breast 66.7% | HCT-116 colon 73% | HCC-2998 colon 109% | KM12 colon 94.6%

N#Cc1c(-c2ccc(Br)cc2)nc2n[nH]c(-c3ccc(Br)cc3)c2c1-c1ccc(F)cc1
inactive: T-47D breast 74.6% | BT-549 breast 107% | MDA-MB-435 melanoma 102% | MCF7 breast 78.7% | HCT-116 colon 95.3% | HCC-2998 colon 108% | KM12 colon 105% | MDA-MB-468 breast 110%

O=C(O)c1cccc(-c2ccc(/C=N/NC(=O)c3[nH]c4ccc(Br)cc4c3-c3ccccc3)o2)c1
active: MDA-MB-468 breast -12.6%
inactive: T-47D breast 55.3% | BT-549 breast 34.7% | MDA-MB-435 melanoma 43.9% | MCF7 breast 53.1% | HCT-116 colon 66.2% | HCC-2998 colon 84.8% | KM12 colon 79.3%

C=C1CC[C@@H]2[C@]3(C)COC(c4cn(-c5ccccc5)nc4-c4cccc([N+](=O)[O-])c4)O[C@@H]3CC[C@@]2(C)[C@@H]1C/C=C1/C(=O)OC[C@H]1O (stereo not given in full)
active: T-47D breast -42.4% | BT-549 breast -55.9% | MDA-MB-435 melanoma -26.4% | MCF7 breast 2.33% | HCT-116 colon -13.7% | HCC-2998 colon -86% | KM12 colon 7.66%

CC(=O)Nc1ccc(-c2cn(-c3cccc(C(=O)Nc4ccc(N5CCN(C)CC5)cc4)c3)nn2)cn1
active: MDA-MB-468 breast -9.89%
inactive: T-47D breast 94% | BT-549 breast 74.6% | MDA-MB-435 melanoma 100% | MCF7 breast 45.9% | HCT-116 colon 62.9% | HCC-2998 colon 85% | KM12 colon 68.9%

COc1ccc2nc(Nc3cccc(NC(=O)c4ccc(CN5CCCN(C)CC5)c(C(F)(F)F)c4)c3)ccc2c1
active: T-47D breast -44.6% | BT-549 breast -61.4% | MDA-MB-435 melanoma -42.8% | MCF7 breast -62.8% | HCT-116 colon -47.1% | HCC-2998 colon -62.6% | KM12 colon -47.5% | MDA-MB-468 breast -71.1%

CSc1ccccc1NC(=O)c1ccc2nn(/C(C#N)=C/c3ccccn3)nc2c1
active: T-47D breast -78.4% | BT-549 breast -98.4% | MDA-MB-435 melanoma -18.2% | MCF7 breast -82.4% | HCT-116 colon -97.4% | HCC-2998 colon -94.5% | KM12 colon -44.9% | MDA-MB-468 breast -84.2%

COc1c(F)ccc(C(=O)Nc2ccc3nc(NC(=O)C4CCCN(S(=O)(=O)c5cccc(C(F)(F)F)c5)C4)sc3c2)c1F (stereo not given)
inactive: T-47D breast 48.4% | BT-549 breast 54.3% | MDA-MB-435 melanoma 87.1% | SW-620 colon 99.9% | HCT-116 colon 60.7% | HCC-2998 colon 107% | KM12 colon 80% | MDA-MB-468 breast 101%

COc1cc(/C=C/C(=O)c2nnn(-c3ccc(Cl)cc3)c2C)cc(OC)c1OC
active: MDA-MB-435 melanoma 2.83% | MCF7 breast 8.67% | MDA-MB-468 breast -20.7%
inactive: T-47D breast 43.2% | BT-549 breast 36.8% | HCT-116 colon 26.2% | HCC-2998 colon 23.1% | KM12 colon 20.8%

CC1=C(C(=O)c2ccccc2)C(c2cccc(Cl)c2Cl)n2c(nc3ccccc32)N1 (stereo not given)
active: MDA-MB-468 breast -38.3%
inactive: T-47D breast 76.6% | BT-549 breast 52.4% | MDA-MB-435 melanoma 72.1% | MCF7 breast 26.7% | HCT-116 colon 50.1% | HCC-2998 colon 88% | KM12 colon 92%

CC(=O)Nc1cccc(-c2nc3cc(-c4ccc(O)cc4)ccc3n2C)c1
inactive: MDA-MB-435 melanoma 11.1% | HCT-116 colon 45.7% | HCC-2998 colon 88.2% | KM12 colon 37.5%
active: T-47D breast 9.44% | BT-549 breast -8.08% | MCF7 breast 6.65% | MDA-MB-468 breast 7.83%

O=C1Nc2cc(Cl)ccc2/C1=C/c1cccc(OCc2ccccn2)c1
active: BT-549 breast -12.6% | MDA-MB-435 melanoma -39.9% | MCF7 breast 7.87% | HCT-116 colon 0.558% | MDA-MB-468 breast 1.49%
inactive: T-47D breast 26% | HCC-2998 colon 28.9% | KM12 colon 19.4%

COc1c(F)ccc(C(=O)Nc2ccc3nc(NC(=O)C4CCCN(S(=O)(=O)c5ccc(C#N)cc5)C4)sc3c2)c1F (stereo not given)
inactive: T-47D breast 61.9% | BT-549 breast 75.8% | MDA-MB-435 melanoma 105% | SW-620 colon 102% | HCT-116 colon 74% | HCC-2998 colon 119% | KM12 colon 96.3% | MDA-MB-468 breast 86.2%

O=C(/C=C/c1cccc(OCc2ccc(F)cc2)c1)c1nc2ccccc2[nH]1
active: MCF7 breast 3.5% | HCT-116 colon -24.9% | MDA-MB-468 breast 8.37%
inactive: T-47D breast 22.1% | BT-549 breast 16% | MDA-MB-435 melanoma 68.8% | HCC-2998 colon 26.6% | KM12 colon 13.6%

CC(C)Sc1nc(NCCc2c[nH]c3ccccc23)c(C#N)c(-c2ccc(F)cc2)n1
inactive: T-47D breast 20.8% | BT-549 breast 65% | MDA-MB-435 melanoma 58.7% | HCC-2998 colon 21.5% | KM12 colon 15.7%
active: MCF7 breast 4.29% | HCT-116 colon 3.83% | MDA-MB-468 breast 2.22%

O=C(COc1ccc(NC(=O)Nc2ccc(Cl)c(Cl)c2)cc1)N=Nc1c(O)[nH]c2ccc(Br)cc12
active: T-47D breast -26.4% | BT-549 breast -71.5% | MDA-MB-435 melanoma -51.3% | MCF7 breast -1.82% | HCT-116 colon -60.6% | HCC-2998 colon -67.3% | KM12 colon -87.2% | MDA-MB-468 breast -75%

Clc1cccc(Cl)c1/C=C/c1cc(/C=C/c2ccc(Br)cc2)c2ccccc2n1
inactive: T-47D breast 81.2% | BT-549 breast 91.2% | MDA-MB-435 melanoma 99.9% | MCF7 breast 83.3% | HCT-116 colon 95.8% | HCC-2998 colon 118% | KM12 colon 102% | MDA-MB-468 breast 111%

COc1ccc(/C=C2\C(=O)Nc3ccc(Cl)cc32)cc1OCc1ccccn1
inactive: T-47D breast 51.9% | BT-549 breast 46.1% | MDA-MB-435 melanoma 75.1% | MCF7 breast 34.7% | HCT-116 colon 21.1% | HCC-2998 colon 79.6% | KM12 colon 75.2% | MDA-MB-468 breast 59%

COc1ccc(-c2cc(C(=O)NCc3ccccc3)nn2-c2ccc(S(C)(=O)=O)cc2)cc1OC
inactive: T-47D breast 91.1% | BT-549 breast 104% | MDA-MB-435 melanoma 105% | MCF7 breast 95.2% | HCT-116 colon 102% | HCC-2998 colon 117% | KM12 colon 102% | MDA-MB-468 breast 100%

Cc1cc2c(cc1Cl)C(=O)/C(=C/c1ccc(F)cc1)O2
inactive: T-47D breast 69.1% | BT-549 breast 85% | MDA-MB-435 melanoma 106% | MCF7 breast 37.9% | HCT-116 colon 73.5% | HCC-2998 colon 117% | KM12 colon 92.7% | MDA-MB-468 breast 91.1%

N#Cc1c(-c2cccc(Cl)c2Cl)cc(-c2c[nH]c3ccccc23)[nH]c1=O
inactive: T-47D breast 63.4% | BT-549 breast 24.3% | MDA-MB-435 melanoma 57.7% | MCF7 breast 35.8% | HCT-116 colon 18.3% | HCC-2998 colon 88.1% | KM12 colon 64.3% | MDA-MB-468 breast 46.5%

CNC(=O)c1cccc(NC(=O)c2ccc3c(c2)nnn3/C(C#N)=C/c2ccccn2)c1
active: T-47D breast -70.4% | BT-549 breast -98.7% | MCF7 breast -77.2% | HCT-116 colon -89% | HCC-2998 colon -92.7% | MDA-MB-468 breast -85.5%
inactive: MDA-MB-435 melanoma 11.5% | KM12 colon 55.9%
